Only some compounds are listed: those with a hit (about 10% of all), similar ones and a draw of the others.
PLK1 PBD inh – inhibitors of human PLK1 polo-box domain binding | hit rate 2.8% among 360,000 | AID 720504 | Plk1 PBD binding of FITC phosphopeptide, fluorescence polarization | Potency, µM, for the others: max response, negative = inhibition, most hits filed as inhibitors; also: potency is read from the fitted curve at half-maximal effect; series mostly up to about 57 µM; nearly all actives have a fitted effect of over 65% in size
CCT modulator – changes cytosolic chaperonin activity; activity change, % (no concentration beside the values), hits read low; hit rate 0.3% among 360,000; purified chaperonin ATPase assay, HTRF ADP detection, 30 min; AID 651819; in the data active = activity change below about -30%
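We incubate TRiC, 40 or 20 nM final, with library compounds at 76 uM and 10 uM ATP for 30 min at 37 °C. ADP formed is detected with Transcreener HTRF reagents after 30 min at room temperature.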
VDR inh – inhibitors of human vitamin D receptor; Potency, µM, inactives show max response, negative = inhibition, most hits filed as inhibitors; P11473; VDR-SRC2-3 peptide fluorescence polarization, 2 h; hit rate 0.93% among 400,000; also: potency is read from the fitted curve at half-maximal effect
Target sequence (P11473 whole entry, looked up): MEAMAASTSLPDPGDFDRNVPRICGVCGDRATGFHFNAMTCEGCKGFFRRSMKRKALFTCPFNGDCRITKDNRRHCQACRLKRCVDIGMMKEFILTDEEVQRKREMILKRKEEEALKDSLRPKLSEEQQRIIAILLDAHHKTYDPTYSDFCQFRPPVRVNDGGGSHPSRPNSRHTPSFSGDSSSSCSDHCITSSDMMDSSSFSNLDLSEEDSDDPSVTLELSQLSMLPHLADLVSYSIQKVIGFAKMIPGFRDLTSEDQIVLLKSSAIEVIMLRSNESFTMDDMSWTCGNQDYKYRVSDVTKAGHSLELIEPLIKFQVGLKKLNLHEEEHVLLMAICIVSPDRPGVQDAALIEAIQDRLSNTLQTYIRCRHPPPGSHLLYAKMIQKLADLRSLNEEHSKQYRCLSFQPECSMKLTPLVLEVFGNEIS
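Reagent solutions, kept cold and dark, are dispensed first; compounds are then pinned in at 23 nl, plates briefly spun, and incubated 2 h at ambient temperature. Inhibition of VDR–SRC2-3 peptide binding is read by fluorescence polarization.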
G9a block – inhibitors of human histone lysine methyltransferase G9a; G9a H3K9 monomethylation, AlphaScreen, 2 h; Potency, µM (highest dose often 102 µM), for inactives: at the highest dose activity, negative = inhibition, usual class: inhibitors; hit rate 8.8% among 350,000; also: potency is read from the fitted curve at half-maximal effect; nearly all actives have a fitted effect of over 75% in size
Target sequence (Q96KQ7 913-1193 limits assumed): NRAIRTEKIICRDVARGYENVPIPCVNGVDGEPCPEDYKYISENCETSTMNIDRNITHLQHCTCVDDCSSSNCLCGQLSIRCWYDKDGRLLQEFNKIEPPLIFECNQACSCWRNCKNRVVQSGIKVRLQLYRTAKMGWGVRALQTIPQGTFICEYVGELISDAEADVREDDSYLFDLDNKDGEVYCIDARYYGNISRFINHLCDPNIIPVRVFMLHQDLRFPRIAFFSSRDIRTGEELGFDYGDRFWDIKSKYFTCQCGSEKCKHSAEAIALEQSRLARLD
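AlphaScreen detection with an anti-monomethyl H3K9 antibody quantified product after a 2 h room-temperature reaction containing 500 nM biotinylated H3K9 peptide, 20 µM SAM and 20 nM enzyme, which had been preincubated 15 min with compound.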
Sfp inh – blocks B. subtilis Sfp PPTase activity; hit rate 3.5% among 310,000; Biochemical Sfp PPTase activity, qHTS; Q9F4F7; Potency, µM, for the others: largest response in the series, negative = inhibition, hits mostly inhibitors;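 also: the enzyme is Sfp with the accession as filed and its product quenches rhodamine fluorescence; potency is read from the fitted curve at half-maximal effect; 0% = enzyme reaction without inhibitor and -100% = no enzyme wells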
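Buffer: 50 mM Hepes-Na pH 7.6, 10 mM MgCl2, 0.01% Nonidet P-40, 0.01% BSA. Enzyme 15 nM, pre-exposed to compound 15 min; substrates then added and fluorescence change tracked over 30 min.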
Mm-Cpn inhibitor – inhibitors of Methanococcus maripaludis chaperonin TRiC (MmCpn) | purified Mm-Cpn ATPase, ADP Transcreener TR-FRET | Potency, µM (series often up to 76.9 µM), without a hit: at the top dose activity, negative = inhibition, usual class: inhibitors | hit rate 0.031% among 330,000 | AID 504842; also: potency is read from the fitted curve at half-maximal effect; nearly all actives have a fitted effect of over 80% in size
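Quantitative HTS used 25 nM Mm-CPN and 10 uM ATP in magnesium/KCl Tris buffer, pH 7.4, with 1 mM DTT. Hydrolysis ran 30 min at 37°C; ADP was read by HTRF.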
Numbers without * were called inactive; ! = a repeat was not active; [ ] = remark or other dose. Unless noted, calls follow the shape of the dose curve; as a rule, active = well fitted curve in the direction sought with a large enough effect; inconclusive = small, poorly fitted or top-dose-only effect, or another doubt; inactive = no such curve, though single readings can be large; an effect the other way counts as inactive or inconclusive. Unless noted, % is scaled to controls: 0 for no effect and ±100 for the full control effect.

Results for Cc1ccc(SCC(=O)NCCN2C(=O)CSC2=O)c(C)c1 ?
PLK1 PBD inh: -4%; CCT modulator: 0; VDR inh: 19%; G9a block: -3%[59 µM]; Sfp inh: 10%; Mm-Cpn inhibitor: 0%

How did O=C1c2ccccc2C(=O)c2c(O)c(O)cc(O)c21 do in these assays?
PLK1 PBD inh: 27µM*; CCT modulator: -9; VDR inh: 50µM*!; G9a block: inconclusive; Sfp inh: -20%; Mm-Cpn inhibitor: -6%

What do the screens show for `O=C(O)CCCNC(=O)Cc1ccccc1`?
PLK1 PBD inh: -14%; CCT modulator: -91*; VDR inh: -7%; G9a block: -50%; Sfp inh: 11%; Mm-Cpn inhibitor: 3%

What do the screens show for `O=C1C(c2ccccc2)CN1Cc1ccccc1` (stereo unspecified)?
PLK1 PBD inh: -2%; CCT modulator: 0

Results for CC(C)(C)NC(=O)c1nn2c(C(F)(F)F)cc(-c3ccccc3)nc2c1Br ?
PLK1 PBD inh: -1%; CCT modulator: -3; VDR inh: -8%; G9a block: 46%[0.501 µM]; Sfp inh: -2%; Mm-Cpn inhibitor: -2%

What do the screens show for `Cc1c2c(nc3ccccc13)CCC(C(C)(C)C)C2` (stereo unspecified)?
PLK1 PBD inh: 0%; CCT modulator: -3; VDR inh: -7%; G9a block: 50µM*; Sfp inh: -19%; Mm-Cpn inhibitor: -3%

Results for O=C(O)CCc1ccc(-c2cccs2)n1NC(=O)c1ccccc1Br ?
PLK1 PBD inh: -8%; CCT modulator: 2; VDR inh: -3%; G9a block: -14%[59 µM]; Sfp inh: inconclusive; Mm-Cpn inhibitor: inconclusive

What do the screens show for `COC(=O)c1ccc(NC(=S)N2CCN(C(=O)c3ccco3)CC2)cc1`?
PLK1 PBD inh: 19µM*; CCT modulator: -40*; VDR inh: -4%; G9a block: 32µM*; Sfp inh: 45µM*; Mm-Cpn inhibitor: -3%

What do the screens show for `COc1ccccc1N/C(=N/S(=O)(=O)c1ccc(C)cc1)c1ccccc1`?
PLK1 PBD inh: -14%; CCT modulator: -1; VDR inh: -1%; G9a block: -15%[59 µM]; Sfp inh: -25%; Mm-Cpn inhibitor: 2%

What do the screens show for `O=C(Nc1nc(=O)c2ccccc2s1)c1ccc(F)cc1`?
PLK1 PBD inh: -2%; CCT modulator: 3; VDR inh: 71µM*; G9a block: 1.8µM*; Sfp inh: 56µM*; Mm-Cpn inhibitor: -1%

How did Fc1cccc(Cl)c1/C=C/c1cnc2ccccc2n1 do in these assays?
PLK1 PBD inh: -13%; CCT modulator: 0; VDR inh: -22%; G9a block: 50µM*; Sfp inh: -14%; Mm-Cpn inhibitor: -23%

What do the screens show for `COc1cccc(COC(=O)c2ccc(-c3nnn(Cc4cccc(OC)c4)n3)cc2)c1`?
VDR inh: -5%; G9a block: 46%[59 µM]

What do the screens show for `O=C(O)c1cccc(CN2C(=O)S/C(=C/c3ccccc3[N+](=O)[O-])C2=O)c1`?
PLK1 PBD inh: -26%; CCT modulator: -1; VDR inh: inconclusive; G9a block: inconclusive; Sfp inh: 21%; Mm-Cpn inhibitor: -2%

Results for Cc1nn(C)c2c1c(C(F)(F)F)cc(=O)n2Cc1cccc(Br)c1 ?
VDR inh: 18%; G9a block: 69%[59 µM]

What do the screens show for `CN(O)/C=C/C(=O)c1ccc(Br)cc1`?
PLK1 PBD inh: 27µM*; CCT modulator: -4; VDR inh: -4%; G9a block: 20µM*; Sfp inh: 10%; Mm-Cpn inhibitor: 0%

How did O=C(CSc1cn(CCNC(=O)c2ccccc2)c2ccccc12)NCC1CCCO1 (stereo unspecified) do in these assays?
PLK1 PBD inh: -5%; CCT modulator: 1; VDR inh: 0%; G9a block: 1%; Sfp inh: 7%; Mm-Cpn inhibitor: -4%

What do the screens show for `CCOC(=O)N1CCc2c(sc3c2c(=O)n(-c2ccccc2)c(=O)n3CC(=O)Nc2ccc(OC)cc2OC)C1`?
VDR inh: -5%; G9a block: -20%[59 µM]

What do the screens show for `CCOC(=O)c1cc2c(=O)n3ccccc3nc2n(Cc2ccco2)c1=NC(=O)c1cccnc1`?
PLK1 PBD inh: -16%; CCT modulator: 2; VDR inh: inconclusive; G9a block: 56µM*; Sfp inh: 35µM*; Mm-Cpn inhibitor: -2%

What do the screens show for `CC(=O)n1nc(-c2ccc(Cl)cc2)nc1NCc1ccco1`?
PLK1 PBD inh: 21µM*; CCT modulator: -2; VDR inh: inconclusive; G9a block: 23%; Sfp inh: 4%; Mm-Cpn inhibitor: 0%

How did CCCN1C(=O)/C(=C2/C=Cc3ccccc3N2CC)SC1=S do in these assays?
PLK1 PBD inh: 6%; CCT modulator: 0; VDR inh: 10%; G9a block: 3.2µM*; Sfp inh: 4%; Mm-Cpn inhibitor: 0%

What do the screens show for `S=c1[nH]nc(C2CCCCC2)n1/N=C/c1ccc(Br)s1`?
PLK1 PBD inh: -16%; CCT modulator: -1; VDR inh: -11%; G9a block: 8.9µM*; Sfp inh: 21%; Mm-Cpn inhibitor: -1%

How did O=C(CN1C(=O)c2cccnc2Oc2ccc(Cl)cc21)Nc1cccc(C(F)(F)F)c1 do in these assays?
VDR inh: 15%; G9a block: 1%[59 µM]

How did CCSC1(SCC)N=C(N)C2(C#N)C(c3ccc(F)cc3)C12C#N (stereo unspecified) do in these assays?
PLK1 PBD inh: 9.5µM*; CCT modulator: -1; VDR inh: 89µM*; G9a block: 40µM*; Sfp inh: -21%; Mm-Cpn inhibitor: -1%

What do the screens show for `CC(=O)ON=C1C=CC(=C(C#N)c2ccccc2)C=C1`?
PLK1 PBD inh: 2.4µM*; CCT modulator: -1

How did CCn1c(SCc2ccc(C#N)cc2)nnc1-c1cccc(Cl)c1 do in these assays?
PLK1 PBD inh: -9%; CCT modulator: 0; VDR inh: -10%; G9a block: 9%[59 µM]; Sfp inh: 14%; Mm-Cpn inhibitor: 1%

How did COc1ccc(-c2nc(NC(=O)C3CC(=O)N(Cc4ccco4)C3)sc2C)cc1 (stereo unspecified) do in these assays?
PLK1 PBD inh: -18%; CCT modulator: 1; VDR inh: -25%; G9a block: -9%[2.33 µM]; Mm-Cpn inhibitor: -4%

Results for CCOC(=O)Cc1c(C)nc2c(-c3ccc(OC)c(OC)c3)c(C)nn2c1C ?
VDR inh: 9%; G9a block: inconclusive

What do the screens show for `CC1=CC(C)(C)Nc2ccc(OC(=O)CN3C(=O)c4ccccc4C3=O)cc21`?
PLK1 PBD inh: 0%; CCT modulator: 0; VDR inh: -11%; G9a block: 35µM*; Sfp inh: 4%; Mm-Cpn inhibitor: 1%
